D1 PAM – potentiators of human D1 dopamine receptor; 360,000 tested, 0.036% active; HEK293 TREx D1 cells, calcium flux, dopamine EC20 potentiation; potentiation, % at 10 µM; AID 504651; in the data active = potentiation above about 30%; note: 0% is about no effect
Target sequence (P21728 whole entry, looked up): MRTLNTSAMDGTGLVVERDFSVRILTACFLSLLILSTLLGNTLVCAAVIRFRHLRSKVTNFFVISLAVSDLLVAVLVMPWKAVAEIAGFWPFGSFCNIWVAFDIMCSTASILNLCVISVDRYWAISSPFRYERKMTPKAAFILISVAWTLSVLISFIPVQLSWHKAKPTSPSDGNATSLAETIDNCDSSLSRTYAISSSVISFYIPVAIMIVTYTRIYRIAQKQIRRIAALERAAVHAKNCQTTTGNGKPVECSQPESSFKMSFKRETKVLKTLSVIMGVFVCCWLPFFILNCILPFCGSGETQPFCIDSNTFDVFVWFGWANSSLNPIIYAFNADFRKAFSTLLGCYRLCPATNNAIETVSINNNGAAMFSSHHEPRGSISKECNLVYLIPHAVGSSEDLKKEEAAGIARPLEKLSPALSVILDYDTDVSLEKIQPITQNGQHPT
DRD3 antagonist – blocks the human D3 dopamine receptor; P35462; D3R cells, DiscoveRx beta-arrestin luminescence, antagonist mode; stronger effect = lower value; max response, negative = inhibition, %; 360,000 tested, 2.5% active; in the data active = max response below about -50%; inconclusive = no clear call, values can overlap the other calls; note: % is set by controls: 0 for no effect and ±100 for the full control effect
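Cells expressing the human receptor were seeded at 1500 cells/well, incubated overnight at 37 degrees C in 5% CO2, then exposed to library compounds with dopamine controls for 90 minutes at 37 degrees C before luminescent detection.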
DRD3 agonist – agonists of human D3 dopamine receptor | P35462 | 410,000 tested, 0.58% active | max activation, % | D3R DiscoveRx beta-arrestin cells, luminescence, 90 min | AID 652048; in the data active = max activation above about 30%; note: 0% is about no effect
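Cells at 1500/well, incubated overnight, then treated with pinned compounds (dopamine as control) for 90 min at 37 degrees C. DiscoveRx reagent added for 30 - 60 minutes at room temperature; luminescence read.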
D1 ag – activates the human D1 dopamine receptor; HEK293 T-REx D1 cells, calcium flux, agonist mode; activation, % at 2 µM; 360,000 tested, 1% active; AID 504660; in the data active = activation above about 30%; note: 0% is about no effect
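Tetracycline-induced HEK293 TREx D1 cells, force-coupled to calcium signalling, were dye-loaded with a no-wash calcium kit. Compound was pin-added after a 10 s baseline. Fluorescence was read kinetically at 1 cycle/s for 180 s, with calcium rises flagged as agonism.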
D1 antagonist – antagonists of human D1 dopamine receptor | 360,000 tested, 3.2% active | activity change, negative = inhibition, % at 10 µM | P21728 | HEK293 TREx D1 cells, calcium flux, dopamine EC80; stronger effect = lower value | AID 504652; in the data active = activity change below about -30%; note: % is set by controls: 0 for no effect and ±100 for the full control effect
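Kinetic fluorescence of a calcium dye serves as the read-out. D1-expressing Hek293 Trex cells, induced overnight at 30 C, are exposed to compound for 180 s before an EC80 dopamine addition, then read 180 s further.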
Numbers without * were called inactive; ? = inconclusive; · = not tested or not shown. Sampled rows, rich in hits. Any-hit rate of the full collection: about 6.1%.

SMILES	D1 PAM	DRD3 antagonist	DRD3 agonist	D1 ag	D1 antagonist
COc1ccc(O)c(C(=O)c2cnn(C(=O)c3cc(C)oc3C)c2)c1	-9	5	4	2	-46*
O=C(Cn1nc(-c2ccc(Cl)cc2)ccc1=O)NCCc1ccccc1	-1	·	-14	-4	-19
Cn1c(N)c(C(=O)/C=C/c2ccccc2)c(=O)[nH]c1=O	7	-6	1	2	4
O=C1Nc2ccccc2/C1=N/c1sc2c(c1C(=O)NCCc1ccccc1)CCCC2	11	-90*	-19	2	1
COc1cc(OC)c2c(C)c(Cl)c(=O)oc2c1	-10	18	-4	-1	-36*
CCCn1c(=O)c(C(=O)Nc2ccccc2C(=O)OCC)c(O)c2ccccc21	1	28	37*	0	-1
COc1ccc(-c2cc(C(=O)NCCc3ccccc3)c3c(-c4ccccc4)[nH]nc3n2)cc1	-1	·	1	3	-40*
CSC1=C(C#N)C(c2ccccc2Cl)C2=C(N1)c1ccccc1C2=O (centres undefined)	-7	-7	2	-1	-42*
CC(C)=CCC/C(C)=C/CNC(=O)C[C@H]1C[C@H](C(=O)N(C(C)C)C(C)C)[C@@]2(C)c3[nH]c4cc(CCC(=O)N(C)C)ccc4c3CCN2C1=O	·	-6	-26	·	·
CCN(CC)C(=O)Cn1cc(SCC(=O)Nc2cccc(F)c2)c2ccccc21	-2	·	5	-2	7
CC(=O)N1CCCc2cc(S(=O)(=O)N3CCCC(C(=O)Nc4cccc(F)c4)C3)ccc21 (centres undefined)	-9	14	-9	1	13
COCCNC(=O)C1CCCN(C(=O)Cc2cccc3ccccc23)CC1 (centres undefined)	·	-102*	-11	·	·
O=[N+]([O-])c1ccccc1C=NNc1ccccc1	·	-3	-8	·	·
CC(=O)Nc1ccc(S(=O)(=O)Nc2ccc3c(c2)OCCO3)cc1Cl	-11	5	25	13	-31*
Cc1cc(NC(=S)Nc2ccc(C)c(Cl)c2)n[nH]1	-4	-5	0	1	-39*
CCOCCCNC(=O)Cn1cc2c(n1)-c1c(oc(C(=O)N3CCCC3)c1C)CC2	-4	16	-8	4	-32*
COc1ccc(-c2ccc(-c3noc(-c4ccccc4)n3)c(OC)n2)cc1	-9	45	17	3	-46*
COc1ccc(N(C)S(=O)(=O)c2cccc(C(=O)NC3=NCCS3)c2)cc1	-11	-11	-2	9	-39*
COc1cc(CSc2ncc(CO)n2Cc2ccc(C)cc2)cc(OC)c1	7	·	-4	13	-14
COc1ccc2c(CN3CCN(c4ccccc4OC)CC3)cc(=O)oc2c1	·	?	-18	·	·
CSC1=NSC2=NC(=O)/C(=C/c3coc4ccccc4c3=O)C(=N)N12	0	-15	-5	275*	-4
C=CCn1c(SCC(=O)NCCO)nc2sc(C)c(C)c2c1=O	0	1	6	1	10
CC1=CC(C)(C)N(C(=O)CN2C(=O)CCC2=O)c2ccccc21	-1	1	10	2	-38*
CC1(Oc2cnc(Cl)c3ccccc23)CCN(Cc2ccc(OC(F)(F)F)cc2)C1 (centres undefined)	·	2	-7	·	·
CC(=O)N1c2ccc(S(=O)(=O)NCc3ccc(Cl)cc3)cc2CC1C (centres undefined)	-5	·	-13	8	-32*
SMILES	D1 PAM	DRD3 antagonist	DRD3 agonist	D1 ag	D1 antagonist
Oc1ccc(Cl)cc1CNCC1CCCCC1	-10	-76*	-49	13	5
CCCOc1ccc(-c2nnc(-c3ccncc3)o2)cc1	5	-71*	-4	3	-14
O=S(Cc1ccc(Cl)cc1)c1ccccc1 (centres undefined)	·	6	66*	·	·
CCCn1c2ccccc2c2nc3ccccc3nc21	2	0	-1	1	-6
CCCNc1c(NS(=O)(=O)c2ccc(Cl)s2)c(=O)oc2ccccc12	-7	-5	3	2	-3
CCN(CC)c1nc2ccccc2nc1C(=O)Nc1cc(OC)c(OC)c(OC)c1	-1	·	4	2	-14
CSc1ccccc1C(=O)C1CCCN(Cc2cnn(-c3ccccc3)c2)C1 (centres undefined)	-2	-76*	-17	8	2
CCC(C(=O)Nc1ccc(C)cc1)c1ccccc1 (centres undefined)	0	3	-3	12	11
Cc1ccsc1C(=O)N/N=C/C=C/c1ccccc1[N+](=O)[O-]	1	-85*	-6	3	2
CCN1CCCC1CNC(=O)c1cc(N)ccc1OC (centres undefined)	·	-52*	-16	·	·
Cc1cccc(C)c1NS(=O)(=O)c1cc2c3c(c1)CCN3C(=O)CC2	-1	-26	1	2	-22
c1ccc(COc2cccc(CNn3cnnc3)c2)cc1	-9	-21	-11	2	0
CC(C)(C)c1nnc(N/N=C/c2cc(Br)ccc2O)n(N)c1=O	-7	90	57*	2	-8
O=C1CSC(c2ccccc2F)N1CCN1CCCCC1 (centres undefined)	1	-86*	-6	0	3
O=C(Nc1nccs1)c1ccc(CSc2nnnn2-c2ccccc2)cc1	1	-13	1	9	-34*
COc1ccccc1-c1cncc(NC(C)=O)n1	·	34	6	·	·
Cc1cc(=O)n2[nH]c(=O)c(N=Nc3ccccc3)c2[nH]1	-2	-84*	-4	3	3
CN1CCN(C(=O)c2ccc3c(c2)N(C)C(=O)/C(=C/c2cccc(Cl)c2)S3)CC1	-7	-17	-15	22	-38*
CCCCNC(=O)Cn1ncc2c(C)n(Cc3cccc(Cl)c3)c(C)c2c1=O	1	·	5	3	2
CC(=O)Nc1sc(C)c(C)c1C(=O)OCCOc1ccccc1	3	7	15	1	-9
CCC(C)NC(=O)CCCN1C(=O)CCn2nc(-c3cccn3C)cc21 (centres undefined)	2	·	2	-1	-8
CCCCc1cc2c(=O)c(C(=O)OC)c[nH]c2cc1OCc1ccccc1	·	·	11	·	·
Cc1cccc(CS(=O)(=O)Cc2ccc(C(=O)NCc3ccccc3)o2)c1	-3	8	-3	6	-20
O=C(COc1ccc(N2C(=O)c3ccccc3C2=O)cc1)c1ccccc1	-8	3	7	1	-32*
Cc1ccc(-c2cc(C(=O)Nc3c(C)n(C)n(-c4ccccc4)c3=O)[nH]n2)c(O)c1C	1	-18	-5	2	11
CN(C)CCNCCCOc1ccccc1-c1ccccc1	-3	·	·	6	-14

Screening data as filed in PubChem BioAssay.
